# Publication PMC7862700, “An all-to-all approach to the identification of sequence-specific readers for epigenetic DNA modifications on cytosine”
# Tests used:
# Test in all cases: DAPPL (digital affinity profiling via proximity ligation, sequencing); 10 mM Tris-HCl pH 7.5, 50 mM NaCl, 1 mM DTT, 4% glycerol, room temperature, 30 min; GST-TFs on glutathione beads, 16-mer random dsDNA library, 0.1% formaldehyde crosslink after washing; high values mean tight binding
# [1] = target: T1, FEV (Homo sapiens, UniProt Q99581 1-238); details: protein: recombinant; tags: N-terminal GST; dsDNA, one strand shown
# T1 sequence: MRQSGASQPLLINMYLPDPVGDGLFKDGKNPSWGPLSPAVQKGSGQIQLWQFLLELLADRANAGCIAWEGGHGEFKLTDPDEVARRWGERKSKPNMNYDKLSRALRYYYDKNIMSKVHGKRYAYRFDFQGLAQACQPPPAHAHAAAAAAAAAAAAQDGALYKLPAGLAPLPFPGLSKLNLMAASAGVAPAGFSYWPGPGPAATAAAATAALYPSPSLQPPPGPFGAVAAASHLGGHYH
# Summary of the method: (§1)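 Yeast served to express human transcription factors as GST fusions, which were then captured on glutathione beads and labelled with DNA barcodes. Pooled with a tag-only sample, they were incubated with 200 nmole of a 16-mer random double-stranded DNA library for 30 min at room temperature in Tris/NaCl/DTT/glycerol buffer, washed, crosslinked with 0.1% formaldehyde, ligated by proximity, amplified by PCR and sequenced. Dividing each hexamer's read frequency for a factor by its frequency for the tag-only sample gives the binding signal.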
# [2] = target: ETV5 (Homo sapiens, UniProt P41161 1-510); details: protein: recombinant; tags: N-terminal GST; dsDNA, one strand shown
# ETV5, sequence (P41161 whole entry): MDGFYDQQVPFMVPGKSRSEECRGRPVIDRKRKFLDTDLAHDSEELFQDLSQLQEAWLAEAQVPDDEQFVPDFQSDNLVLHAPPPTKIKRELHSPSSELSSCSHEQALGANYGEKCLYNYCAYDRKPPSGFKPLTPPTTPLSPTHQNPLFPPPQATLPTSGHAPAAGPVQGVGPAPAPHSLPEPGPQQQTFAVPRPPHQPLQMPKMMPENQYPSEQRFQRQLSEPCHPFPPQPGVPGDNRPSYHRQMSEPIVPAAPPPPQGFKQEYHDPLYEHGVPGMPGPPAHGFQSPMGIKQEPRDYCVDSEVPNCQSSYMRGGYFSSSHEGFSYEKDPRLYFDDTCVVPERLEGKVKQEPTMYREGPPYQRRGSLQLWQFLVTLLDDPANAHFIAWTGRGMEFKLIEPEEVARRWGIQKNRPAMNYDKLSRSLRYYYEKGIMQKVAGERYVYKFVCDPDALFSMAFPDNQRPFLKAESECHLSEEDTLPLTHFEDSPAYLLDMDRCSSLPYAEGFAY
# Summary of the method: as §1
# [3] = target: HSF1 (Homo sapiens, UniProt Q00613 1-529); details: protein: recombinant; tags: N-terminal GST; chain copies: 3; dsDNA, one strand shown
# HSF1, sequence (Q00613 whole entry): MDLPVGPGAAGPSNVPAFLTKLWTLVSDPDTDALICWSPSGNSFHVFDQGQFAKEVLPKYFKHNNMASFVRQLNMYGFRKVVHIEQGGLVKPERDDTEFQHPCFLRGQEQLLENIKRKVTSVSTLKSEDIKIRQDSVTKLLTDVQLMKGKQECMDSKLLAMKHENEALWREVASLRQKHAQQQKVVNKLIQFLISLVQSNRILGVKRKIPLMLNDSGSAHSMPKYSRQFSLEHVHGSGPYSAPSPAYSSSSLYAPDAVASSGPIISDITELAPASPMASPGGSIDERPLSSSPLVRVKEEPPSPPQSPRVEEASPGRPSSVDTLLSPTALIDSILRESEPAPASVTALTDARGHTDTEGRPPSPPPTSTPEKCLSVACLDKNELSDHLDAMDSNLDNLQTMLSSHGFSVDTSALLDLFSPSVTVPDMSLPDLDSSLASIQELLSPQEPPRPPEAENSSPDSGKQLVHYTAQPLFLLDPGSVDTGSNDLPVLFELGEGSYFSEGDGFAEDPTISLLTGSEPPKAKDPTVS
# Summary of the method: as §1
# [4] = target: T2, SPIC (Homo sapiens, UniProt Q8N5J4 1-248); details: protein: recombinant; tags: N-terminal GST; dsDNA, one strand shown
# T2 sequence: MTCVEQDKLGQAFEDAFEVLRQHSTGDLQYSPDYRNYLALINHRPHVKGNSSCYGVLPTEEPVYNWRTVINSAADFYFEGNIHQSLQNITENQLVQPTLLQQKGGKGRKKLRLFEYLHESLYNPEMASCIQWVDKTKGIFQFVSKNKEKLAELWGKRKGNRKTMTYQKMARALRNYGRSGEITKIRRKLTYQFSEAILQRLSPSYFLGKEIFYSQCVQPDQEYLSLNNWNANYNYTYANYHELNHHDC
# Summary of the method: as §1
# [5] = target: ELF4 (Homo sapiens, UniProt Q99607 1-663); details: protein: recombinant; tags: N-terminal GST; dsDNA, one strand shown
# ELF4, sequence (Q99607 whole entry): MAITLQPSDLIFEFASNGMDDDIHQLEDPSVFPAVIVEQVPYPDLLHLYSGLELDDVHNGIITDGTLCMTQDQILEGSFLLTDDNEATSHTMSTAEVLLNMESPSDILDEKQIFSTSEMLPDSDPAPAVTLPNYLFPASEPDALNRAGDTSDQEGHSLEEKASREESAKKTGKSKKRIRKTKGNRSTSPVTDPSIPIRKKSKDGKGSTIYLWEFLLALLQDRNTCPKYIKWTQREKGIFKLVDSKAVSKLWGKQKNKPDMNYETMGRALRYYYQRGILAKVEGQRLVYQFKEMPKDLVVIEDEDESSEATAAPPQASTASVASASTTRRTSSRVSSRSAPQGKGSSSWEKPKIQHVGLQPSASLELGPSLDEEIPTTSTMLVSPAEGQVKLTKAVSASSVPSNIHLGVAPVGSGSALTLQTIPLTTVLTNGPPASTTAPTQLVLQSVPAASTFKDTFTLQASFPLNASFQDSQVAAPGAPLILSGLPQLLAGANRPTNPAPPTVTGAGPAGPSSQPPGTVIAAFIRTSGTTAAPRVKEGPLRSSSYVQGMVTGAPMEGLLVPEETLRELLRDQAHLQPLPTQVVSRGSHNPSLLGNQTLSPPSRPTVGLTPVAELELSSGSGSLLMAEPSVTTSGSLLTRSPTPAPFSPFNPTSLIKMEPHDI
# Summary of the method: as §1
# [6] = target: T3, ELK4 (Homo sapiens, UniProt P28324-2 1-405); details: protein: recombinant; tags: N-terminal GST; dsDNA, one strand shown
# T3 sequence: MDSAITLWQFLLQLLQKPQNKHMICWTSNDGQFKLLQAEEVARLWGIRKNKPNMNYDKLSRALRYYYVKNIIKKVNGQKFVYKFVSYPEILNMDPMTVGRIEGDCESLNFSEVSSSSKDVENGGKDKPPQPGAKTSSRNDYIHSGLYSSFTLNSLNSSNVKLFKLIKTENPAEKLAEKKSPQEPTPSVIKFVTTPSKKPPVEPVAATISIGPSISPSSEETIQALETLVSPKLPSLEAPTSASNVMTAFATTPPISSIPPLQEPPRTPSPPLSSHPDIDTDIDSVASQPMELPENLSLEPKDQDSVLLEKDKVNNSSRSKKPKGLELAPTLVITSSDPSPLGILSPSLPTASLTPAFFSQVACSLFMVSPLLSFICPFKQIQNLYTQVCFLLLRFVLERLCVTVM
# Summary of the method: as §1
# [7] = target: T4, ETV2 (Homo sapiens, UniProt O00321 1-342); details: protein: recombinant; tags: N-terminal GST; dsDNA, one strand shown
# T4 sequence: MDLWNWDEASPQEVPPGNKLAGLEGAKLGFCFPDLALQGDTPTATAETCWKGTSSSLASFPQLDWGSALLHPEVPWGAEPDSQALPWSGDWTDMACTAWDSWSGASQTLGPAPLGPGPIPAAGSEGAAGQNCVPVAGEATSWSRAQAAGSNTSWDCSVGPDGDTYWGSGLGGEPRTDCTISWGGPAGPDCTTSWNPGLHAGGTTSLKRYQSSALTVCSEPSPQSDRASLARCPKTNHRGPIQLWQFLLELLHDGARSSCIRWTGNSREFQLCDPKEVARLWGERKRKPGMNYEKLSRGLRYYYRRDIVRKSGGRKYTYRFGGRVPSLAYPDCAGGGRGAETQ
# Summary of the method: as §1
# [8] = target: T5, ELF3 (Homo sapiens, UniProt P78545 1-371); details: protein: recombinant; tags: N-terminal GST; dsDNA, one strand shown
# T5 sequence: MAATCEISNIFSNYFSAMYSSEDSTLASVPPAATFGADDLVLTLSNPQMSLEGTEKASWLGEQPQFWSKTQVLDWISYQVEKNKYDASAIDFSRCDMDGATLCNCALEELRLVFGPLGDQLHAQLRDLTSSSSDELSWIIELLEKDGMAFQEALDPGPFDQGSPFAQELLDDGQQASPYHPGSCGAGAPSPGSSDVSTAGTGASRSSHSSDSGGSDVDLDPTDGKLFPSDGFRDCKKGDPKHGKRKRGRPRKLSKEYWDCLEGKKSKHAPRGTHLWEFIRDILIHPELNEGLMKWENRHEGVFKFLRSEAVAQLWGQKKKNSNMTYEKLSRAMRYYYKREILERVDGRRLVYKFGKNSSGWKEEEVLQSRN
# Summary of the method: as §1
# [9] = target: CRX (Homo sapiens, UniProt O43186 1-299); details: protein: recombinant; tags: N-terminal GST; dsDNA, one strand shown
# CRX, sequence (O43186 whole entry): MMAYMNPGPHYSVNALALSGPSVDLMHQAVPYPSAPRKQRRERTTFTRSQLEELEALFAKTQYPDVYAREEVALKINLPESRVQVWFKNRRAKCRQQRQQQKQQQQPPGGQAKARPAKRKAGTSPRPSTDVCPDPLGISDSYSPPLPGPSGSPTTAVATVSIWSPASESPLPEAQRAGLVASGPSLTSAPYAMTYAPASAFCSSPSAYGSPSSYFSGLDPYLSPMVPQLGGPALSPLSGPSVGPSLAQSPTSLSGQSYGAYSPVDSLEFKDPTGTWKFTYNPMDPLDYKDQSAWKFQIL
# Summary of the method: as §1
# [10] = target: ETV1 (Homo sapiens, UniProt P50549 1-477); details: protein: recombinant; tags: N-terminal GST; dsDNA, one strand shown
# ETV1, sequence (P50549 whole entry): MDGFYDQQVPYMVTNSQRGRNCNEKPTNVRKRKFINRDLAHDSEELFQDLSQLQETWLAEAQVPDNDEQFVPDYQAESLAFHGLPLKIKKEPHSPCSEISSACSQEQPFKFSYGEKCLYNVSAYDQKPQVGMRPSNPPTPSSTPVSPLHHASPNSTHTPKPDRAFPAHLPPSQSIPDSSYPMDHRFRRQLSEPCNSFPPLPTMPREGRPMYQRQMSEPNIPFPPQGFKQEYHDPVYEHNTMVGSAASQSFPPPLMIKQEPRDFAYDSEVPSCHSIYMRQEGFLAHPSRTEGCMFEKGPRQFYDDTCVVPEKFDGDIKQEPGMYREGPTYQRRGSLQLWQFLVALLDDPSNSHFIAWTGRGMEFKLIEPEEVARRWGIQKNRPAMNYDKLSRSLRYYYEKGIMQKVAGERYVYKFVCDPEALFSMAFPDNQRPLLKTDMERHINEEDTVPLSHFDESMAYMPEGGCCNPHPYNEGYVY
# Summary of the method: as §1
# [11] = target: T6, ERF (Homo sapiens, UniProt P50548 1-548); details: protein: recombinant; tags: N-terminal GST; dsDNA, one strand shown
# T6 sequence: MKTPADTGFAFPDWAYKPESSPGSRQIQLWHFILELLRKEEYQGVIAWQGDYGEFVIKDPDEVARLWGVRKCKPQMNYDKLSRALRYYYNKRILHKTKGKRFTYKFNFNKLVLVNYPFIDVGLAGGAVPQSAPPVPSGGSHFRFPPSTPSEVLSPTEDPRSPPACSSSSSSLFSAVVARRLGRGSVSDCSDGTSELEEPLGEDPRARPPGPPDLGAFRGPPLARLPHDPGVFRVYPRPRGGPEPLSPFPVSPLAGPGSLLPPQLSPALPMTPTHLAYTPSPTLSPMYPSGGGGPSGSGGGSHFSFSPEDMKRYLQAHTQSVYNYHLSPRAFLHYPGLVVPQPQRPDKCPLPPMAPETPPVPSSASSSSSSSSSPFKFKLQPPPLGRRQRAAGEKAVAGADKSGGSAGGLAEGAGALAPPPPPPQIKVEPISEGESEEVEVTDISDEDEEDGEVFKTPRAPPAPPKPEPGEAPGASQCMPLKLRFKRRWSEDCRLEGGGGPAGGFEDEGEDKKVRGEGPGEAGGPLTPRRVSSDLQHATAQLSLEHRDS
# Summary of the method: as §1
# [12] = target: T7, ETV3L (Homo sapiens, UniProt Q6ZN32 1-361); details: protein: recombinant; tags: N-terminal GST; dsDNA, one strand shown
# T7 sequence: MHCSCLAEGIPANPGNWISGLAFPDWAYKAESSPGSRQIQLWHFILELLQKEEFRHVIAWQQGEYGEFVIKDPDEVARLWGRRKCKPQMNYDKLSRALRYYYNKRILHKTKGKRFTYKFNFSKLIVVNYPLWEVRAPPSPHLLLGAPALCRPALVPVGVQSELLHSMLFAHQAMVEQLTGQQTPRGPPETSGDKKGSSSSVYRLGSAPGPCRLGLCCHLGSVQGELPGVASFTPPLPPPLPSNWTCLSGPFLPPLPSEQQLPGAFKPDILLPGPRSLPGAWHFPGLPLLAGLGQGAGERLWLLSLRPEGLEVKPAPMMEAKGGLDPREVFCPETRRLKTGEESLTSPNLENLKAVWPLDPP
# Summary of the method: as §1
# [13] = target: T8, ETS2 (Homo sapiens, UniProt P15036 1-469); details: protein: recombinant; tags: N-terminal GST; dsDNA, one strand shown
# T8 sequence: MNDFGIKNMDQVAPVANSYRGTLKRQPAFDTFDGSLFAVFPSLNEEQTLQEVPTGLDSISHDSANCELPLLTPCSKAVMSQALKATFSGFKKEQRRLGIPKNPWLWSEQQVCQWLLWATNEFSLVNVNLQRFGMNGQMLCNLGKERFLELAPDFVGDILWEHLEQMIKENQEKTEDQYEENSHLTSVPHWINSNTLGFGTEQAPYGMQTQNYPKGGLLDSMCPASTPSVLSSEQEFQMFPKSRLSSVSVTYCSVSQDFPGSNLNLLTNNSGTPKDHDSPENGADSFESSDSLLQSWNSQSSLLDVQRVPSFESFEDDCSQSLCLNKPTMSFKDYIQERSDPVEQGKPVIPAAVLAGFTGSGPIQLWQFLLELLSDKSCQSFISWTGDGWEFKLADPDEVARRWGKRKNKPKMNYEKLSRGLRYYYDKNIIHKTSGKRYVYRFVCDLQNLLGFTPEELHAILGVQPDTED
# Summary of the method: as §1
# [14] = target: T9, SPDEF (Homo sapiens, UniProt O95238 1-335); details: protein: recombinant; tags: N-terminal GST; dsDNA, one strand shown
# T9 sequence: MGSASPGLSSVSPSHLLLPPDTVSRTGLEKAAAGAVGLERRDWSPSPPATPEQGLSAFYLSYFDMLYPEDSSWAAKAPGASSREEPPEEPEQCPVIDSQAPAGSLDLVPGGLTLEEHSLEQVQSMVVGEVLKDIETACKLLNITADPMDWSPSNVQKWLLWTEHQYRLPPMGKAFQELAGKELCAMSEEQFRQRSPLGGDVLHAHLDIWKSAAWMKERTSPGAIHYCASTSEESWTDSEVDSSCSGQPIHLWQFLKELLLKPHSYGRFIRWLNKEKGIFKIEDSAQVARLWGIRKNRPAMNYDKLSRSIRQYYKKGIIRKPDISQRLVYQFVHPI
# Summary of the method: as §1
# [15] = target: T10, ETV7 (Homo sapiens, UniProt Q9Y603 1-341); details: protein: recombinant; tags: N-terminal GST; dsDNA, one strand shown
# T10 sequence: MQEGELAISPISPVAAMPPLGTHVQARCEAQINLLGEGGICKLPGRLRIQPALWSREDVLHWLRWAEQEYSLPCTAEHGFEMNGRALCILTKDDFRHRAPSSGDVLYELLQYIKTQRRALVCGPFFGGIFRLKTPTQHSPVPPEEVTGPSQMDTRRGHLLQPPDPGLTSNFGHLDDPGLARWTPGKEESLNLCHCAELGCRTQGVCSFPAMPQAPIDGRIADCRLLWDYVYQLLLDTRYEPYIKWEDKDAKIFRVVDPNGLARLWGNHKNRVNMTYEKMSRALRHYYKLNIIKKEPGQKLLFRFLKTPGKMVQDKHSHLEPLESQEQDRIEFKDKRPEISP
# Summary of the method: as §1
# [16] = target: T11, ELF5 (Homo sapiens, UniProt Q9UKW6-2 1-255); details: protein: recombinant; tags: N-terminal GST; dsDNA, one strand shown
# T11 sequence: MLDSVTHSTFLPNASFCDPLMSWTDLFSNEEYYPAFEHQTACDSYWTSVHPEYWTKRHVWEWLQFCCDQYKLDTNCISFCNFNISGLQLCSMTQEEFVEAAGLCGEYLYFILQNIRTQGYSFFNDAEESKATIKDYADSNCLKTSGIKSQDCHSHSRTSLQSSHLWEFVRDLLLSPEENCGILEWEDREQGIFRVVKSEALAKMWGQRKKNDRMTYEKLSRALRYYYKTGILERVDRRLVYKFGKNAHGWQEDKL
# Summary of the method: as §1
# [17] = target: ETV6 (Homo sapiens, UniProt P41212 1-452); details: protein: recombinant; tags: N-terminal GST; dsDNA, one strand shown
# ETV6, sequence (P41212 whole entry): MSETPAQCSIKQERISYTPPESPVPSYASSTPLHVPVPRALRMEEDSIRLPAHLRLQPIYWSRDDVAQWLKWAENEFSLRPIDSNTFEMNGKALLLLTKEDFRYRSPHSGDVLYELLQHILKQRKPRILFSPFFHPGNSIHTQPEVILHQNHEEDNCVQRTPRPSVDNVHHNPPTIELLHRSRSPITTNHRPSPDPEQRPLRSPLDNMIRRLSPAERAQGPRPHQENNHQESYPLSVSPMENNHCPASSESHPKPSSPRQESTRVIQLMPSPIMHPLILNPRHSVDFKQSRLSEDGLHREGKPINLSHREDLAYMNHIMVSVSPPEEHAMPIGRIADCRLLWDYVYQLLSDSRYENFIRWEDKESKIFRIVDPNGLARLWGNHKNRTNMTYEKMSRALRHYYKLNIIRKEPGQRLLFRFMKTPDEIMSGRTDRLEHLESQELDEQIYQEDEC
# Summary of the method: as §1
sequence,measurement,setting,value
TAGGGT,binding signal,[1],"1.07 fold enrichment (6-mer frequency, TF over GST control)"
same,binding signal,[2],"1.08 fold enrichment (6-mer frequency, TF over GST control)"
same,binding signal,[3],"1.06 fold enrichment (6-mer frequency, TF over GST control)"
same,binding signal,[4],"1.11 fold enrichment (6-mer frequency, TF over GST control)"
same,binding signal,[5],"1.09 fold enrichment (6-mer frequency, TF over GST control)"
same,binding signal,[6],"1.22 fold enrichment (6-mer frequency, TF over GST control)"
same,binding signal,[7],"1.16 fold enrichment (6-mer frequency, TF over GST control)"
same,binding signal,[8],"1.1 fold enrichment (6-mer frequency, TF over GST control)"
same,binding signal,[9],"1.2 fold enrichment (6-mer frequency, TF over GST control)"
same,binding signal,[10],"1.01 fold enrichment (6-mer frequency, TF over GST control)"
same,binding signal,[11],"1.15 fold enrichment (6-mer frequency, TF over GST control)"
same,binding signal,[12],"1.03 fold enrichment (6-mer frequency, TF over GST control)"
same,binding signal,[13],"1.02 fold enrichment (6-mer frequency, TF over GST control)"
same,binding signal,[14],"1.12 fold enrichment (6-mer frequency, TF over GST control)"
same,binding signal,[15],"1.11 fold enrichment (6-mer frequency, TF over GST control)"
same,binding signal,[16],"1.06 fold enrichment (6-mer frequency, TF over GST control)"
same,binding signal,[17],"1.04 fold enrichment (6-mer frequency, TF over GST control)"
